# Measurements taken from PubChem BioAssay.
# A number with no mark means an inactive call. Active and inactive are the calls of the source. How the calls were made is not given here.
# Legend:
# [1] = biological target: Botulinum neurotoxin type A (Clostridium botulinum) (UniProt P0DPI0); experiment: BoNT/A light chain protease inhibitors, biochemical, multiplex microsphere flow cytometry, validation set (AID 588460); details: at 10 µM, active compounds read high
# [2] = biological target: Lethal factor (Bacillus anthracis) (UniProt P15917); experiment: Lethal factor protease inhibitors, Bacillus anthracis, multiplex microsphere cleavage assay, validation set (AID 588461); details: flow cytometry, at 10 µM, active compounds read high
# Chain of Lethal factor (Bacillus anthracis) (P15917 whole entry, looked up): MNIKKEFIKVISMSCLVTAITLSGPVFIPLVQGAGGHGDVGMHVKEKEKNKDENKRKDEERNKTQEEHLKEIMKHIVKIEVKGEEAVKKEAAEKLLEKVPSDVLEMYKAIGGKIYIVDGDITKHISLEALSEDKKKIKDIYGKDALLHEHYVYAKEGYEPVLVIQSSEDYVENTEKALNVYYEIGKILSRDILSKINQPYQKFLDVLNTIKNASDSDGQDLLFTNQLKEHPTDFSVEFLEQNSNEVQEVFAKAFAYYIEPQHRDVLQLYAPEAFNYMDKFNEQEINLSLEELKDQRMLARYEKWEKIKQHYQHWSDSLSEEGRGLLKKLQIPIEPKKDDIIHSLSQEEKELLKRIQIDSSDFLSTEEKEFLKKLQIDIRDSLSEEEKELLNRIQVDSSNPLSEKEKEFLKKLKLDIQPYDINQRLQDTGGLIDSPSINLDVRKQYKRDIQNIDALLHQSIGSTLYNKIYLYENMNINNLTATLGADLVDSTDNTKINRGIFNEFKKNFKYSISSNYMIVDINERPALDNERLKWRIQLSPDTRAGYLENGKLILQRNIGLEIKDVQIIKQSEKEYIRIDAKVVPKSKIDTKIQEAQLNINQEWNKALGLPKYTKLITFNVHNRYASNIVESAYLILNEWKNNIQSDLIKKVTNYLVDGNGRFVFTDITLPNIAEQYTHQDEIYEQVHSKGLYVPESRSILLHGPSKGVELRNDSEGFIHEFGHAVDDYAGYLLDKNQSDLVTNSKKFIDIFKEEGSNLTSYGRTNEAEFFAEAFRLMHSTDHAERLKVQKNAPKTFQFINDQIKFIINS
# [3] = system: Botulinum neurotoxin type F light chain protease (Clostridium botulinum); experiment: Botulinum neurotoxin type F light chain protease inhibition, multiplex microsphere flow cytometry, validation set (AID 588459); details: multiplex microsphere protease substrate cleavage assay, at 10 µM, active compounds read high
# Chain of Botulinum neurotoxin type A (Clostridium botulinum) (P0DPI0 whole entry, looked up): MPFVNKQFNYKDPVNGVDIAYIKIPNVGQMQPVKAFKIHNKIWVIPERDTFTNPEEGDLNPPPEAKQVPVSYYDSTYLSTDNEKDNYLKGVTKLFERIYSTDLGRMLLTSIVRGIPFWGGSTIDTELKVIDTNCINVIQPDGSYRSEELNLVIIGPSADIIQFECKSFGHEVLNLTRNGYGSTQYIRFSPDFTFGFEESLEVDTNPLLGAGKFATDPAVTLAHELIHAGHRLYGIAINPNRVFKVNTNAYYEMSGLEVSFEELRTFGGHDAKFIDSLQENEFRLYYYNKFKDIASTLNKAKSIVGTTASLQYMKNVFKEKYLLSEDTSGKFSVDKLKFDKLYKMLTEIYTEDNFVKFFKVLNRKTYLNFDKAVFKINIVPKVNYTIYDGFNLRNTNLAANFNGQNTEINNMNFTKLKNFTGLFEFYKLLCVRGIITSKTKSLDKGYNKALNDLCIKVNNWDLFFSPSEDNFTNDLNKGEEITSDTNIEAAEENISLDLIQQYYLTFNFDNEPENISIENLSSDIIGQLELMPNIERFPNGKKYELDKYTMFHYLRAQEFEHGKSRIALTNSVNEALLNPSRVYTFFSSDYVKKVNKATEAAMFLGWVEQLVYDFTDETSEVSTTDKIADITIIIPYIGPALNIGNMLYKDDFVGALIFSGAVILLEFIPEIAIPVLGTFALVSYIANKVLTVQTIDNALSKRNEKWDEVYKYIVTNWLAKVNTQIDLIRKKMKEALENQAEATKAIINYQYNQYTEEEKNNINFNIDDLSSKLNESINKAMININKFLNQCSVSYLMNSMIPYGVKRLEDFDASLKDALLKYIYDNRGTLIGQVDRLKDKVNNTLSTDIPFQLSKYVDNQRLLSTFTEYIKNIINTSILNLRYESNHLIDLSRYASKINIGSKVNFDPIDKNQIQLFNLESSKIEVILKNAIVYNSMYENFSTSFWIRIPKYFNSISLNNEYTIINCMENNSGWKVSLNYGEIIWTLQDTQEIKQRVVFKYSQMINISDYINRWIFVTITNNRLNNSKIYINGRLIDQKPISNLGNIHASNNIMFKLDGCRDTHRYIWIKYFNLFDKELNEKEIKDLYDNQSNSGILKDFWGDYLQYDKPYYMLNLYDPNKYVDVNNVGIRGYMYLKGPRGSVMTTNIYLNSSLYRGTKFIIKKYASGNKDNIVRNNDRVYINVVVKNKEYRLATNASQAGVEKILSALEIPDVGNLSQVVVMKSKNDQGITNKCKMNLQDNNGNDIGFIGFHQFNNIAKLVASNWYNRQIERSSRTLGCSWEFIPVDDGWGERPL
SMILES,inhibition [1] [%],inhibition [2],inhibition [3] [%]
CC[C@H](C)C(=O)O[C@H]1C[C@@H](C)C=C2C=C[C@H](C)[C@H](CC[C@@H]3C[C@@H](O)CC(=O)O3)[C@H]21,0.7,10.4%,
CCN(CC)CCNC(=O)c1ccc(N)cc1,,2.4%,
C[C@@H]1C[C@H]2[C@@H]3C[C@H](F)C4=CC(=O)C=C[C@]4(C)[C@@]3(F)[C@@H](O)C[C@]2(C)[C@@]1(O)C(=O)COC(=O)C(C)(C)C,-2.1,3.4%,-2.6
CCOC(=O)C1CCCN(Cc2nc(Cc3cccc(F)c3)no2)C1 (stereo unspecified),-0.4,0.6%,0.1
O=C1CC2(CCCC2)CC(=O)N1CCCCN1CCN(c2ncccn2)CC1,0.2,6.7%,
COc1ccccc1N1CCN(CC(O)COc2cccc3ccccc23)CC1 (stereo unspecified),-2.3,-6.6%,-2
Cc1cccc(-c2ncc(CN3CCN(CC(C)C)C(CCO)C3)cn2)c1 (stereo unspecified),0.9,0.4%,2.6
CN(C)CCC(c1ccc(Cl)cc1)c1ccccn1 (stereo unspecified),-0.2,,
COc1cc(C2C(C(=O)c3ccc(C)o3)=C(O)C(=O)N2Cc2cccnc2)ccc1O (stereo unspecified),-0.4,-0.1%,1.8
CN1C(=O)C(O)(CC(=O)c2ccccc2O)c2cc(Br)ccc21 (stereo unspecified),-0.1,-5.4%,3.2
CC(C)=CCCC1=CCC2C(=O)NNC(=O)C2C1 (stereo unspecified),-1,3%,-1.6
COc1ccc(C2NC(C(=O)O)Cc3c2[nH]c2ccccc32)cc1CN1CCN(c2ccc(F)cc2)CC1 (stereo unspecified),0.4,2.2%,8.8
COc1ccc(CC(=O)c2c(O)cc(O)cc2O)cc1OC,1.7,-2.8%,0
Cc1nnc(SCC2=C(C(=O)O)N3C(=O)[C@@H](NC(=O)Cn4cnnn4)[C@H]3SC2)s1,,0.6%,
NCCCC(=O)O,,0.3%,
CC(C(=O)O)c1cccc(C(=O)c2ccccc2)c1 (stereo unspecified),-1.5,5.8%,
O=C(O)CCNC(=O)c1ccccc1,,-7.3%,
CC(C)OC(=O)C(C)(C)Oc1ccc(C(=O)c2ccc(Cl)cc2)cc1,,-0.7%,
CN1CCc2cccc3c2[C@@H]1Cc1ccc(O)c(O)c1-3,-6.6,-53.3%,
C/C(NC(=O)c1cccs1)=C1\C(=O)C[C@@H]2[C@H]1C2(C)C,0.5,3.4%,3
CCc1cccc2c1NC1(CCCC1)CC2C (stereo unspecified),-1.3,167% (active),
NC(=O)N1c2ccccc2CC(=O)c2ccccc21,0.3,0.4%,-1.1
CC(C)(C)c1ccc(C(O)CCCN2CCC(C(O)(c3ccccc3)c3ccccc3)CC2)cc1 (stereo unspecified),-2.5,-3.6%,
CCn1c(O)c(/C=C2\C=Nc3ccccc32)sc1=O,0.3,-0.8%,2.3
Nc1nc2c(ncn2COCCO)c(=O)[nH]1,,0.4%,
CC(C)C[C@H](NC(=O)[C@@H]1Cc2ccccc2CN1C(=O)OC(C)(C)C)C(=O)NCC1CCC(C(=O)O)CC1 (stereo partly specified),0.3,-3.6%,3
COc1ccc(Cc2noc(CN(C)CCN3CCc4ccccc4C3)n2)cc1OC,-0.3,-7.4%,-1.9
